Most compounds without a hit are left out; they make up all but 9.7% or so of the library.
BAP1 block = inhibitors of BAP1 deubiquitinase, primary screen, biochemical, Ub-AMC fluorescence, kinetic. Ubiquitin carboxyl-terminal hydrolase BAP1 (Homo sapiens), Q92560. recombinant BAP1, Ub-AMC hydrolysis fluorescence kinetic; stronger effect = lower value. calls only at 20 µM. 0.48% of 72,000 active;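 active = activity remaining at or below 50% of control, provided the compound also passes the data quality filters; inactive = the rest, including low values that fail the filters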;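 also: 100% = DMSO wells rate and 0% = substrate alone blank rate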
M1 antagonist = antagonists of rat M1 muscarinic receptor; B-score at 10 µM; CHO-M1 cells, Fluo-4 calcium, ACh EC80 antagonist mode; stronger effect = lower value; Muscarinic acetylcholine receptor M1 (Rattus norvegicus), P08482; 3.4% of 64,000 active; AID 628, 2007;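 active = calcium fluorescence response, raw or row-and-column corrected B-score, differing from the plate sample mean either way at a set confidence level, mostly lower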
Autofluor 339 = intrinsic fluorescence of library compounds, ex339/em460 – biochemical, MLSMR library, data from DPM-DC assay, artefact control, profiling panel | 5.5% of 65,000 active | compound autofluorescence, ex339/em460 nm, NADH buffer; stronger effect = higher value; 1 = no-compound wells, NADH background | fluorescence fold increase at 10 µM;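 active = at 10 µM, mean starting fluorescence two-fold or more over control wells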;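 also: signal is the first read of a kinetic run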
WNV NS2B-NS3 inh = inhibitors of WNV NS2B-NS3 protease, primary screen, biochemical, fluorogenic substrate. Genome polyprotein (West Nile virus), P06935. fluorogenic substrate Ex360/Em465; stronger effect = lower value. z-score (test concentration not listed). 0.18% of 65,000 active. AID 577, 2007; in the data active = z-score below about -3
Target sequence (P06935 1371-1501 limits assumed): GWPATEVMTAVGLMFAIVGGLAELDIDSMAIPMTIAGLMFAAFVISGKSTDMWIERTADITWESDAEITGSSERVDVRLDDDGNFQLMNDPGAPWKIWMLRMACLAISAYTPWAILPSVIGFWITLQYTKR
Target sequence (P06935 1502-1679 limits assumed): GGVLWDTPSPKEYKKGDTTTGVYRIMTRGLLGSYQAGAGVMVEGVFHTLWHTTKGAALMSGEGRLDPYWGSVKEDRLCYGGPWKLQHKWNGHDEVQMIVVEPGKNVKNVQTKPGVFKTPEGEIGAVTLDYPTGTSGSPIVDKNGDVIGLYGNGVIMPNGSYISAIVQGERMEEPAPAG
A340 absorber = compound light absorbance at 340 nm, profiling panel, artefact control, biochemical, MLSMR library, data from PS, PMK, MK assays | compound absorbance at 340 nm, fold over control | 65,000 tested, under 10 active | fold change at 10 µM;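 active = at 10 µM dose, initial 340 nm absorbance at least 2 fold that of control wells; inactive = change under 2 fold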;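 also: initial absorbance extrapolated from kinetic A340 decline of NADH oxidation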
M1 ag = M1 muscarinic receptor agonists, primary screen, CHO-M1 cells, Fluo-4 calcium, agonist mode; 3% of 64,000 active; B-score at 10 µM; Fluo-4 calcium fluorescence; stronger effect = higher value; Muscarinic acetylcholine receptor M1; AID 626, 2007;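 active = fluorescence rise, raw or as B-score row- and column-corrected plate score, outside the 99.7% band of its plate's samples, either direction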
* marks the source's active call; other numbers are inactive results; i = inactive; . = no result given.

SMILES	BAP1 block	M1 antagonist	Autofluor 339	WNV NS2B-NS3 inh	A340 absorber	M1 ag
Cc1cc(C)n2cc(CSC3=NCCS3)nc2n1	i	-0.29	4.8*	-0.21	1	-0.28
CC(C)COC(=O)NCCCOC(=O)Nc1ccccc1	i	0.17	1.1	-0.03	0.98	-0.29
CCN1CC=C2C(C1)C(c1ccc(Cl)s1)C(C#N)=C(N)C2(C#N)C#N (stereo not given)	i	0.51	2	-0.63	1	261*
COc1ccc(-c2cc(C(=O)OCC(=O)N(C)C)c3ccccc3n2)cc1	i	.	2.5*	-0.7	1.1	.
Cc1c(-n2c(CN3C(=O)c4ccccc4C3=O)nc3ccccc3c2=O)c(=O)n(-c2ccccc2)n1C	i	1.5*	1.1	-0.91	1	-1.5
CCOc1cc([N+](=O)[O-])cc(C=Nc2cccc(-c3nc4cc(C)ccc4o3)c2)c1O	i	.	.	.	.	.
COc1ccc(NC(=O)CSc2nc3ccc([N+](=O)[O-])cc3[nH]2)c(OC)c1	i	.	.	.	.	.
CCSc1nnc(NC(=O)NCC(F)(F)F)s1	i	-0.19	1	-7.8*	1	-1.3
CN(C)CCNC(=O)c1ccc(COCC(F)(F)F)cc1	i	1.5	1	0.3	0.99	-1.5
Cn1c(NCc2ccccc2)nc2c1c(=O)n(Cc1ccc(Br)cc1)c(=O)n2C	i	0.56	1.1	-0.42	1	-0.38
Cc1ccc2[nH]c(=O)c(CN(CCCN3CCOCC3)C(=O)NC3CCCCC3)cc2c1	i	-0.84	1.6	-1.6	1	0.35
COC(=O)c1[nH]c2cccc(OC)c2c1NC(=O)CCN1CCN(c2cccc(Cl)c2)CC1	i	0.48	2.6*	-1.1	1	-1.1
CCOc1ccc2[nH]c(=O)c(CN(CC3COCCO3)C(=O)c3ccco3)cc2c1 (stereo not given)	i	0.12	4*	-0.69	1	-1.1
CCC(C)n1cnc2c(c1=O)c1nc3ccccc3nc1n2Cc1ccccc1OC (stereo not given)	i	-0.92	1.2	-0.79	1.1	-0.35
COc1cccc(/C=C/c2ccncc2)c1OC	i	-0.037	1.2	-0.82	1	-0.08
CCN(CC)c1nc2ccccc2n2cnnc12	i	-0.33	1.1	-0.92	1.1	0.74
COc1ccccc1N=c1oc2cc(O)ccc2cc1C(=O)NCC1CCCO1 (stereo not given)	i	0.031	2.9*	-0.49	1.1	2.1
Cc1cc(C)n2cc(CSc3ncccc3C(=O)O)nc2n1	.	-0.28	5*	-2.4	1	-0.43
COc1ccc(NC(=O)c2cc(-c3ccc(Br)cc3)nc3ccccc23)cc1	i	.	.	.	.	.
Nc1ccc(-c2nc3c(Cl)c(N)ccc3[nH]2)cc1	.	-0.25	3.6*	1.4	1.2	-1.2
CCN(CC)c1cc(C)c2cc(NC(=O)CNC(C)=O)ccc2n1	.	.	2.2*	-0.88	1.1	.
Cc1sc2ncnc(Sc3nnnn3-c3ccccc3)c2c1C	.	-0.098	3.4*	-1.2	1	-0.98
NC(=O)c1oc2ccc(Cl)cc2c1N	.	0.37	3.9*	0.34	1.1	0.0078
CC(NC(=O)Nc1nnc(C(F)(F)F)s1)N1C(=O)C2C3C=CC(C3)C2C1=O (stereo not given)	i	-0.0012	1.1	-1.2	0.97	0.47
COc1cccc(Nc2ncccc2C(=O)NCc2ccccc2)c1	i	0.59	1.2	0.33	1.1	3.8*
SMILES	BAP1 block	M1 antagonist	Autofluor 339	WNV NS2B-NS3 inh	A340 absorber	M1 ag
CCCc1c(CC)c(=N)c2ccccc2n1C	.	-0.32	3.5*	0.26	1.1	-0.17
CN(C)CCNC(=O)c1ccc2c(c1)N(Cc1ccc(F)cc1)CCS2	i	-1.1	2*	2.8	1	-1.7
CCSc1nnc(NC(=O)C(C)(C(F)(F)F)C(F)(F)F)s1	i	-0.55	1.1	0.46	1	-1.2
CCCN1C=CC(=C2C(=O)c3ccccc3C2=O)C=C1	i	0.06	1	-0.43	1.1	-0.43
N#Cc1c(NC(=O)CCCN2C(=O)c3ccccc3C2=O)sc2c1CCCC2	i	.	.	.	.	.
COc1ccc(-c2cn3cccnc3n2)cc1NC(=O)C1CCCC1	i	-0.38	4.8*	-0.4	1.1	-0.38
COc1ccccc1-n1c(CNC(=O)c2ccc(S(=O)(=O)N(C)C)cc2)n[nH]c1=S	i	.	.	.	.	.
Cc1cccc2[nH]c(-c3ccc(N)cc3)nc12	i	.	.	.	.	.
C=CCn1c(=N)c(C(=O)NCCCOC)cc2c(=O)n3cccc(C)c3nc21	.	-0.55	2.3*	3.5	1.1	-0.83
CC(OC(=O)c1ccccc1NCc1ccco1)C(=O)Nc1ncc(Cl)cc1Cl (stereo not given)	.	-0.29	2.2*	0.64	1.1	0.64
Cc1ccc2nc3c(cc(C#N)c(=O)n3CCN3CCOCC3)c(=O)n2c1	.	.	3*	1.4	1	.
N#Cc1nc(-c2cccs2)oc1NCc1ccc2c(c1)OCO2	i	-0.44	2.4*	-0.2	1.1	-0.71
CCC(C)NC(=O)c1cnn2c(C)c3c(nc12)CCCC3 (stereo not given)	i	-0.085	4.9*	0.52	1	0.36
O=C(O)C1CCN(S(=O)(=O)c2ccccc2[N+](=O)[O-])CC1	i	.	.	.	.	.
N#CC1=C(N)C(C#N)(C#N)C(c2cccnc2)C2CCCC=C12 (stereo not given)	i	1.4	1.3	-0.12	1	7.9*
CCCOc1ccccc1C1C(C(=O)OC)=CN(C(C)C)C=C1C(=O)OC	.	-0.0095	3.9*	1.2	1.1	-0.025
CCOC(=O)N1CCN(C(=O)c2cnn3c(C(F)F)cc(-c4ccc(C)cc4)nc23)CC1	i	1.5	2.9*	-0.43	1.1	0.36
COc1ccc(C(=O)c2oc3ccc(OC)cc3c2N)cc1	i	0.31	1.8	-1.2	1.1	1.3
CCOC(=O)c1oc2ccccc2c1NC(=O)COc1cccc(OC)c1	i	0.38	2.9*	0.86	1.1	1.1
CCCn1nc(NC(=O)c2ccco2)c2cc3ccc(C)cc3nc21	i	-0.38	3.9*	1.3	1	-0.36
Cc1nc2ccccc2c2oc(C(=O)N3CCc4ccccc4C3)cc12	i	0.72	1.1	-0.52	1	6*
CCC(C)(Nc1ccc(C)cc1)c1nnnn1-c1c(C)cccc1C (stereo not given)	i	.	.	.	.	.
N#Cc1nc(-c2ccc(F)cc2)oc1NCc1cccc2c1OCO2	i	0.085	1.7	-0.54	1.1	-1.7
